Source: PubChem BioAssay AID588726 (The Scripps Research Institute Molecular Screening Center, 2011)
In all, about 360,000 compounds went through this assay and about 8,200 (2.3%) were called active. Rule as the data show it: active = inhibition above about 27%; inactive = the rest. This excerpt belongs to a sample that is enriched for actives.

What follows are compounds tested against Fructose-bisphosphate aldolase (Mycobacterium tuberculosis (strain ATCC 25618 / H37Rv)) (UniProt P9WQA3) (assay: Mtb FBA enzyme inhibitors, primary screen, biochemical, fluorescence, strain H37Rv (AID 588726;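 also: 0% = vehicle and 100% = reference inhibitor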)). Conditions: purified M. tuberculosis FBA, fluorescence read-out, at 1 µM, active compounds read high.
Sequence of Fructose-bisphosphate aldolase (Mycobacterium tuberculosis (strain ATCC 25618 / H37Rv)) (P9WQA3 whole entry, looked up): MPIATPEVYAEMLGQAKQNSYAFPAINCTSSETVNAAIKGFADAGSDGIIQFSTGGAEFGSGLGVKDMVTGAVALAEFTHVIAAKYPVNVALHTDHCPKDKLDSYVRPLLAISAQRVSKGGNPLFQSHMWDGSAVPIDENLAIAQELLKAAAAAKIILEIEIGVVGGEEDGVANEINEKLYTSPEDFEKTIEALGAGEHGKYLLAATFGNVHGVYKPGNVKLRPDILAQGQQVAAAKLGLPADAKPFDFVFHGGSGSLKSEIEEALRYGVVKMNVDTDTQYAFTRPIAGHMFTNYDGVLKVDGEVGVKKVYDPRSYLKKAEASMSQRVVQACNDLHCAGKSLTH
`O=C(CCNC(=O)c1ccc(Br)cc1)NCC(c1ccco1)N1CCCCC1` (stereo unspecified) was tested, and the inhibition was -0.35% (inactive).
`CCc1nc2ccccc2c(C(=O)OC2CCCCC2=O)c1C` (stereo unspecified) was tested, and the inhibition was 0.09% (inactive).
For `Oc1ccc(Br)cc1C=Nc1ccc2[nH]ncc2c1`, the inhibition was 39.7% (active).
For `Cc1nnc(NC(=O)CSc2nccn2-c2cccc(C)c2C)s1`, the inhibition was 1.13% (inactive).
For `COC(=O)c1cc(-c2cccs2)nc2ccccc12`, the inhibition was 31.1% (active).
For `CC1(C)CC(=O)c2c(n(S(=O)(=O)c3ccccc3)c3ccc(NS(=O)(=O)c4ccccc4)cc23)C1`, the inhibition was -1.63% (inactive).
In the case of `COC(=O)N1CN(C(=O)OC)CN(C(=O)OC)C1`, the inhibition is reported as 0.37% (inactive).
`COc1ccc(C)cc1NC(=O)CSc1nnc2ccc(-c3ccccn3)nn12` was tested, and the inhibition was 5.79% (inactive).
`Cc1cc(C)c2c(c1)NP(=S)(c1ccccc1)N2` (stereo unspecified) was tested, and the inhibition was 34.4% (active).
With `COc1ccc(-c2cc(=O)oc3cc(OCC(=O)N(C)C4CCS(=O)(=O)C4)ccc23)cc1` (stereo unspecified) the inhibition was 3.8% (inactive).
In the case of `CC1CCc2c(c3ccccc3[nH]c2=O)O1` (stereo unspecified), the inhibition is reported as -0.34% (inactive).
With `COc1ccccc1CN1CCNC(=O)C1CC(=O)N(C)CC1CCOCC1` (stereo unspecified) the inhibition was 0.79% (inactive).
With `Cc1c(C)c2cc3c4c(oc3c(C)c2oc1=O)CCCC4` the inhibition was 2.57% (inactive).
In the case of `CCNC(=O)CC1C(=O)N(c2ccc(F)cc2)C(=O)N1Cc1cccs1` (stereo unspecified), the inhibition is reported as -3.21% (inactive).
For `O=C(NCc1cccs1)c1cc(-c2ccccn2)nc2ccc(Br)cc12`, the inhibition was 1.48% (inactive).
In the case of `NC(=O)CC[C@@H]1NC(=O)[C@@H]2CCCN2C(=O)c2cc([N+](=O)[O-])cc(F)c2NCCC[C@@H](C(N)=O)NC1=O`, the inhibition is reported as -3.88% (inactive).
For `C1=C(N2CCOCC2)/C(=C/c2nc3ccccc3[nH]2)CC1`, the inhibition was 14.8% (inactive).
With `CC(CN1CCOCC1)OC(=O)c1ccc(C(C)(C)C)cc1` (stereo unspecified) the inhibition was -5.4% (inactive).
In the case of `CCOC(=O)C(CC)/C(C)=N\NC(=O)c1cccc(C)c1` (stereo unspecified), the inhibition is reported as 2.1% (inactive).
`COc1ccc(OC)c(-c2c(=O)n(OCc3ccccc3Br)c3ccccc3[n+]2[O-])c1` was tested, and the inhibition was -1.19% (inactive).
With `O=C(CCC(=O)N/N=C/c1ccc(Br)o1)N/N=C/c1ccc(Br)o1` the inhibition was 31.8% (active).
For `COc1ccc2oc(N)nc2c1`, the inhibition was 0.46% (inactive).
For `CCS(=O)(=O)Nc1ccc(C2=NN(C(C)=O)C(c3cccs3)C2)cc1` (stereo unspecified), the inhibition was 591% [above what the read-out allows, likely interference] (active).
`CC1(C)O[C@@H]2[C@H](O1)[C@@H](CO)O[C@H]2n1c(N2CCCCC2)nc2c(N)ncnc21` was tested, and the inhibition was 0.56% (inactive).
`C[C@H]1CN([C@@H](C)CO)C(=O)c2cc(-c3cccc(F)c3)cnc2O[C@@H]1CN(C)S(C)(=O)=O` was tested, and the inhibition was 2.59% (inactive).
In the case of `COc1ccc(C(=O)NCC2CCCN2S(=O)(=O)c2cccs2)cc1OC` (stereo unspecified), the inhibition is reported as 2.94% (inactive).
For `C=CCO/N=C/C1=C(O)C(C(=O)OC)C(C)(C)CC1=O` (stereo unspecified), the inhibition was 0.55% (inactive).
With `Cn1nc(-c2ccc(Cl)cc2)c2cc(C(=O)NCc3ccco3)sc21` the inhibition was 43.5% (active).
For `COc1cc(/C=C/c2ccc(/C=C/c3cc(OC)c(OC)c(OC)c3)cc2)cc(OC)c1OC`, the inhibition was 50.4% (active).
For `Cc1noc(C)c1C(=O)OCC(=O)N1CCN(S(=O)(=O)c2ccc3ccccc3c2)CC1`, the inhibition was 3.46% (inactive).
`O=C(NCCCN1CCCC1=O)c1ccc(S(=O)(=O)Nc2ccccc2)cc1` was tested, and the inhibition was -1.21% (inactive).
With `COc1ccc(-c2c(-c3cc(OC)cc(OC)c3)n(C)c3ccc(-c4ccn[nH]4)cc23)cc1` the inhibition was 41.1% (active).
`O=C(CNC(=O)[C@@H]1Cc2ccccc2CN1)NC1CCCCC1` was tested, and the inhibition was 0.53% (inactive).
In the case of `CN1CCC2(CC1)NC(=O)NC2=O`, the inhibition is reported as 0.25% (inactive).
`CC(C)(C)Nc1c(-c2cccs2)nc2ccccn12` was tested, and the inhibition was 76.1% (active).
With `Cc1nc2ccc(C(=O)N3CCSCC3)cc2s1` the inhibition was -8.83% (inactive).
`N#CCc1c[nH]c2ccc([N+](=O)[O-])cc12` was tested, and the inhibition was -4.4% (inactive).
With `COc1cccc(NC(=O)CN(C)C(C)C(=O)Nc2ccc(C#N)cc2)c1` (stereo unspecified) the inhibition was 1.24% (inactive).
In the case of `COc1ccc2c(c1)CCc1c(C(=O)N3CCCC3)noc1-2`, the inhibition is reported as 0.6% (inactive).
With `Cc1nn(Cc2ccccc2)c(C)c1CNC(=O)c1ccc(F)c(S(=O)(=O)N2CCOCC2)c1` the inhibition was 0.09% (inactive).
In the case of `COc1ccc(CNC(=O)c2cc(C(=O)C3CC3)c[nH]2)cc1`, the inhibition is reported as 5.17% (inactive).
`O=C(CC[C@H]1O[C@@H](n2ccc(=O)[nH]c2=O)[C@H](O)[C@@H]1O)N[C@H](Cc1ccccc1)C(=O)NCc1ccco1` was tested, and the inhibition was 1.72% (inactive).
For `CC(=O)NCC(=O)N1CCCC(C(=O)c2ccc3c4c(cccc24)CC3)C1` (stereo unspecified), the inhibition was 33.7% (active).
For `C=CCOc1cccc(CNCc2cccnc2)c1`, the inhibition was -1.51% (inactive).
With `O=C(NCc1cccnc1)c1cc(S(=O)(=O)N2CCOCC2)c(Cl)cc1Cl` the inhibition was -0.2% (inactive).
For `CCOc1ccc(OCC)c(NC(=O)C(NS(=O)(=O)c2ccc3c(c2)oc(=O)n3C)C(C)C)c1` (stereo unspecified), the inhibition was 0.18% (inactive).
